Activity calls are given as the source filed them. The calls were made as follows: active = hit-call score of the fitted dose curve at least 0.9, where 1 is the maximum; inactive = score below 0.9.
Columns and labels:
[1] = target: Transcription factor E2F1 (Homo sapiens) (UniProt Q01094); test: ATG_E2F_CIS: Attagene CIS-FACTORIAL HepG2 Assay for human E2F Transcription Factor 1 (AID 2282935); details: HepG2 Attagene cis-reporter, E2F reporter RNA transcripts; actives raise or lower the signal
Outline: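 Total RNA from 24 h-treated, reporter-transfected HepG2 cells undergoes DNase I treatment, oligo(dT) reverse transcription, PCR and 6-FAM primer extension before capillary electrophoresis.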

[2] = ATG_E_Box_CIS: Attagene CIS-FACTORIAL HepG2 Assay for human Enhancer Box (E-box) (AID 2282936); details: HepG2 E-box cis-reporter transcription, actives raise or lower the signal
Outline: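 DMSO served as negative control and baseline for bidirectional fitting. Human hepatoma HepG2 cells, transiently transfected with cis-reporter constructs, were dosed 24 h; reporter mRNA read by RT-PCR and capillary electrophoresis.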

[3] = ATG_M_61_CIS: Attagene CIS-FACTORIAL HepG2 Assay for M61 Transcription Factor (Internal Marker) (AID 2282937); details: HepG2 Attagene CIS-FACTORIAL M61 internal marker reporter; actives raise or lower the signal
Outline: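 Endogenous transcription factor activity in HepG2 is read through transiently transfected cis-element reporter units. After 24 h dosing, RNA undergoes reverse transcription, PCR and primer extension with 6-FAM before capillary electrophoresis; DMSO-referenced bidirectional fit.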

[4] = ATG_EGR_CIS: Attagene CIS-FACTORIAL HepG2 Assay for human Early Growth Response 1 (EGR1) (AID 2282938); details: HepG2 Attagene CIS-FACTORIAL EGR reporter mRNA; actives raise or lower the signal
Outline: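 Activity is taken as induction or loss of reporter mRNA versus DMSO, fitted bidirectionally. Transcripts from cis-regulated reporter units in transiently transfected HepG2 were measured after 24 h by RT-PCR with capillary electrophoresis.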

[5] = ATG_M_19_CIS: Attagene CIS-FACTORIAL HepG2 Assay for M19 Transcription Factor (Internal Marker) (AID 2282939); details: HepG2 Attagene CIS-FACTORIAL M19 internal marker reporter; actives raise or lower the signal
Outline: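 Background-control endpoint from a multiplexed HepG2 reporter panel. Cells carrying cis-regulated reporter constructs are treated 24 h, then reporter transcripts are amplified, fluorescently labelled and sized by capillary electrophoresis. DMSO defines baseline.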

[6] = ATG_ERE_CIS: Attagene CIS-FACTORIAL HepG2 Assay for Estrogen Response Element (ERE) (AID 2282940); details: HepG2 ERE cis-reporter, Attagene RNA transcript; actives raise or lower the signal
Outline: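 Cells used were human hepatoma HepG2, transfected with multiple reporter transcription units under cis-regulatory promoters. Reporter mRNA, read 24 h post-dosing via fluorescent RT-PCR products on capillary electrophoresis, was fitted bidirectionally relative to DMSO.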

[7] = ATG_Ets_CIS: Attagene CIS-FACTORIAL HepG2 Assay for human Erythroblast Transformation Specific (ETS) (AID 2282941); details: HepG2 ETS cis-reporter transcription, actives raise or lower the signal
Outline: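 HepG2 cells transfected with multiple cis-regulated reporter units measuring endogenous ETS-driven transcription, 24 h after dosing. Reporter mRNA quantified by RT-PCR with capillary electrophoresis; bidirectional fit relative to DMSO.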

[8] = target: Hepatocyte nuclear factor 3-beta (Homo sapiens) (UniProt Q9Y261); test: ATG_FoxA2_CIS: Attagene CIS-FACTORIAL HepG2 Assay for human Forkhead box A2 (FOXA2) (AID 2282942); details: HepG2 cis-reporter transcription factor activity, 24 h; actives raise or lower the signal
Outline: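 Reporter transcript induction is measured by fluorescence after capillary electrophoresis of RT-PCR products from HepG2 cells exposed 24 h. Cis-regulated reporter units report endogenous factor activity; curves fitted both directions against DMSO.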

[9] = ATG_FoxO_CIS: Attagene CIS-FACTORIAL HepG2 Assay for human Forkhead box O (FoxO) (AID 2282943); details: HepG2 Attagene cis-reporter, FoxO element, mRNA; actives raise or lower the signal
Outline: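 Human hepatoma HepG2 cells carry transiently introduced reporter transcription units controlled by cis promoter elements. Chemical treatment lasted 24 h, and mRNA signal was compared with DMSO.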

[10] = ATG_GATA_CIS: Attagene CIS-FACTORIAL HepG2 Assay for human GATA Binding Protein (AID 2282944); details: HepG2 GATA cis-element reporter, Attagene multiplex mRNA; actives raise or lower the signal
Outline: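 Endogenous transcription factor activity was captured through cis-promoter-driven reporters in transfected HepG2 cells. After 24 h exposure, reporter transcripts were quantified by RT-PCR with fluorescent capillary electrophoresis, and responses fitted both directions against DMSO.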

[11] = ATG_GLI_CIS: Attagene CIS-FACTORIAL HepG2 Assay for human Zinc Finger Protein GLI1 (AID 2282945); details: HepG2, Attagene cis-factorial reporter mRNA, GLI element; actives raise or lower the signal
Outline: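 Bidirectional curve fits relative to DMSO, using reporter mRNA levels from RT-PCR plus capillary electrophoresis. Cells were HepG2 transiently carrying cis-regulated reporter constructs, harvested 24 h after dosing.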

[12] = target: Bile acid receptor (Homo sapiens) (UniProt Q96RI1); test: ATG_IR1_CIS: Attagene CIS-FACTORIAL HepG2 Assay for human Nuclear Receptor Subfamily 1 Group H Member 4 (NR1H4), IR1 submotif (AID 2282946); details: IR1 reporter transcription, actives raise or lower the signal
Outline: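 Cells (human HepG2) carry transiently transfected cis-promoter reporter transcription units. Compounds are incubated 24 h, total RNA is reverse-transcribed and amplified, and labelled fragments are resolved by capillary electrophoresis. Curves use DMSO as baseline.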

[13] = ATG_ISRE_CIS: Attagene CIS-FACTORIAL HepG2 Assay for human Interferon Regulatory Factor 1 (IRF1) binding to an Interferon-Stimulated Response Element (ISRE) (AID 2282948); details: HepG2 ISRE cis-reporter (Attagene), mRNA transcription readout; actives raise or lower the signal
Outline: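 Transiently transfected HepG2 cells carrying cis-element reporter units, dosed 24 hours. Reporter mRNA quantified by RT-PCR, fluorescent primer extension, HpaI digestion and capillary electrophoresis. Bidirectional fitting relative to DMSO.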

[14] = ATG_M_32_CIS: Attagene CIS-FACTORIAL HepG2 Assay for M32 Transcription Factor (Internal Marker) (AID 2282949); details: HepG2 Attagene cis-factorial M32 reporter, mRNA; actives raise or lower the signal;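 also: background control marker of the multiplexed CIS panel rather than a real target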
Outline: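 Internal background marker read-out: RT-PCR/capillary electrophoresis fluorescence of reporter transcripts from transiently transfected HepG2 cells after 24 h chemical exposure. Activity fitted bidirectionally relative to DMSO negative control.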

[15] = ATG_M_06_CIS: Attagene CIS-FACTORIAL HepG2 Assay for M06 Transcription Factor (Internal Marker) (AID 2282950); details: HepG2 Attagene CIS-FACTORIAL M06 internal marker reporter; actives raise or lower the signal
Outline: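 Steps: transfect HepG2 with multiplexed cis-element reporter constructs; dose chemical 24 h; extract RNA with DNase treatment; reverse-transcribe, PCR-amplify, 6-FAM label, HpaI digest; separate fragments by capillary electrophoresis. Activity fitted both directions versus DMSO.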

[16] = target: Hypoxia-inducible factor 1-alpha (Homo sapiens) (UniProt Q16665); test: ATG_HIF1a_CIS: Attagene CIS-FACTORIAL HepG2 Assay for human Hypoxia Inducible Factor 1 (HIF1A) (AID 2282951); details: HepG2 Attagene cis-factorial HIF1a reporter transcription; actives raise or lower the signal
Outline: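 Fluorescence intensity of capillary-separated, 6-FAM-labelled reporter amplicons gives mRNA induction in HepG2 cells carrying transfected cis-promoter reporter units; cells exposed 24 h, responses fitted up or down from DMSO.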

[17] = target: Hepatocyte nuclear factor 6 (Homo sapiens) (UniProt Q9UBC0); test: ATG_HNF6_CIS: Attagene CIS-FACTORIAL HepG2 Assay for human Hepatocyte Nuclear Factor 6 (HNF6) (AID 2282952); details: HepG2 Attagene cis-factorial HNF6 reporter transcription; actives raise or lower the signal
Outline: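 HepG2 cells transiently transfected with cis-element-driven multiple reporter transcription units, dosed 24 h; reporter mRNA quantified by RT-PCR, FAM primer extension, HpaI digestion and capillary electrophoresis; bidirectional fit versus DMSO baseline.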

[18] = target: Heat shock factor protein 1 (Homo sapiens) (UniProt Q00613); test: ATG_HSE_CIS: Attagene CIS-FACTORIAL HepG2 Assay for human Heat Shock Transcription Factor 1 (HSE) (AID 2282953); details: HepG2 HSE cis-reporter, Attagene RNA transcription; actives raise or lower the signal
Outline: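 Cells were transfected with cis-element-driven reporter constructs, dosed for 24 h, then total RNA was reverse-transcribed and reporter cDNA amplified, FAM-labelled and digested with HpaI. Fragments were resolved by capillary electrophoresis; gain or loss was fitted against DMSO.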

[19] = ATG_MRE_CIS: Attagene CIS-FACTORIAL HepG2 Assay for human Metal Responsive Element (MRE) (AID 2282954); details: HepG2 MRE cis-reporter transcription, Attagene multiplex; actives raise or lower the signal
Outline: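 After a 24 h chemical exposure, transiently transfected HepG2 cells yield RNA whose reporter sequences are amplified, FAM-labelled and sized by capillary electrophoresis. Curves are fitted bidirectionally relative to DMSO.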

[20] = ATG_GRE_CIS: Attagene CIS-FACTORIAL HepG2 Assay for human Glucocorticoid Response Elements (GRE) (AID 2282947); details: HepG2 GRE cis-reporter, Attagene multiplex mRNA; actives raise or lower the signal
Outline: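 Assay uses human hepatoma HepG2 cells transfected with cis-promoter reporter units, exposed 24 h. mRNA from reporters detected by RT-PCR plus capillary electrophoresis; DMSO serves as negative control and baseline.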

Measured: outcome

Hepatocyte nuclear factor 3-beta (Homo sapiens), sequence (Q9Y261 whole entry, looked up): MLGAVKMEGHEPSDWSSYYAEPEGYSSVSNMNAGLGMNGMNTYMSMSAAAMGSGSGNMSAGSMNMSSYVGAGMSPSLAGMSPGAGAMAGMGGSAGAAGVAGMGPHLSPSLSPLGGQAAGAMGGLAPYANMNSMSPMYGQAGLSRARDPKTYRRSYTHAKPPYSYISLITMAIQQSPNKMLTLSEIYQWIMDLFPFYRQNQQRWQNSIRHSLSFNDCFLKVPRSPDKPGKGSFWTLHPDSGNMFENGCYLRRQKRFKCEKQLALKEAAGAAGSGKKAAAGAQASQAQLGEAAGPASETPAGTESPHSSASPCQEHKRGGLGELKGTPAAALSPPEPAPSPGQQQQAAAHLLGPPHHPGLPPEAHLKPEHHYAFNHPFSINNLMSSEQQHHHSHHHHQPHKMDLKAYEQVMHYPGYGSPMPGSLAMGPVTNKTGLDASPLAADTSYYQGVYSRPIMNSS
Transcription factor E2F1 (Homo sapiens), sequence (Q01094 whole entry, looked up): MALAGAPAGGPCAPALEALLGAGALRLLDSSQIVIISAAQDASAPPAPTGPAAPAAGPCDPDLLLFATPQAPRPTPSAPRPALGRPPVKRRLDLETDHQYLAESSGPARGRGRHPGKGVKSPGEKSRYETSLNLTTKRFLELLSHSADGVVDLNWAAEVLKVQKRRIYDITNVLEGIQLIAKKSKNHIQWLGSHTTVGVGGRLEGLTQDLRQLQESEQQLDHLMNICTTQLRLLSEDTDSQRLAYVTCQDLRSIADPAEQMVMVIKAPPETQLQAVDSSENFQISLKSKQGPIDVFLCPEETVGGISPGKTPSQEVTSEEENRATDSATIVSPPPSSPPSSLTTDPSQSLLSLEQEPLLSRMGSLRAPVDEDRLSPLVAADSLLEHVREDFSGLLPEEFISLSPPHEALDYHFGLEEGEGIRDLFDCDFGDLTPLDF
Heat shock factor protein 1 (Homo sapiens), sequence (Q00613 whole entry, looked up, the tested form may be a part): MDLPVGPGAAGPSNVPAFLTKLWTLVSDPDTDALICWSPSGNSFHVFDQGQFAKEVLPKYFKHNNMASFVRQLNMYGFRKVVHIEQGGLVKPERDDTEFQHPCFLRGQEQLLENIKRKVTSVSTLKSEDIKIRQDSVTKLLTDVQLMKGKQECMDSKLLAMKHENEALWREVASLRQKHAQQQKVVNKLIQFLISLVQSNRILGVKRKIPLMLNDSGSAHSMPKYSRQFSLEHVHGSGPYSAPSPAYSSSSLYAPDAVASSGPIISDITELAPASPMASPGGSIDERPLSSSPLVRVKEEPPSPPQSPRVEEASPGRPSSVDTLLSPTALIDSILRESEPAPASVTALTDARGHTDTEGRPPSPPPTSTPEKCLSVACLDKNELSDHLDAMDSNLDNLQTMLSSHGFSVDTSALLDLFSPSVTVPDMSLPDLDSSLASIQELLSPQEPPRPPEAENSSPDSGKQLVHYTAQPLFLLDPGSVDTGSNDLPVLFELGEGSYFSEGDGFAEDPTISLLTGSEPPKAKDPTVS
Hypoxia-inducible factor 1-alpha (Homo sapiens), sequence (Q16665 whole entry, looked up): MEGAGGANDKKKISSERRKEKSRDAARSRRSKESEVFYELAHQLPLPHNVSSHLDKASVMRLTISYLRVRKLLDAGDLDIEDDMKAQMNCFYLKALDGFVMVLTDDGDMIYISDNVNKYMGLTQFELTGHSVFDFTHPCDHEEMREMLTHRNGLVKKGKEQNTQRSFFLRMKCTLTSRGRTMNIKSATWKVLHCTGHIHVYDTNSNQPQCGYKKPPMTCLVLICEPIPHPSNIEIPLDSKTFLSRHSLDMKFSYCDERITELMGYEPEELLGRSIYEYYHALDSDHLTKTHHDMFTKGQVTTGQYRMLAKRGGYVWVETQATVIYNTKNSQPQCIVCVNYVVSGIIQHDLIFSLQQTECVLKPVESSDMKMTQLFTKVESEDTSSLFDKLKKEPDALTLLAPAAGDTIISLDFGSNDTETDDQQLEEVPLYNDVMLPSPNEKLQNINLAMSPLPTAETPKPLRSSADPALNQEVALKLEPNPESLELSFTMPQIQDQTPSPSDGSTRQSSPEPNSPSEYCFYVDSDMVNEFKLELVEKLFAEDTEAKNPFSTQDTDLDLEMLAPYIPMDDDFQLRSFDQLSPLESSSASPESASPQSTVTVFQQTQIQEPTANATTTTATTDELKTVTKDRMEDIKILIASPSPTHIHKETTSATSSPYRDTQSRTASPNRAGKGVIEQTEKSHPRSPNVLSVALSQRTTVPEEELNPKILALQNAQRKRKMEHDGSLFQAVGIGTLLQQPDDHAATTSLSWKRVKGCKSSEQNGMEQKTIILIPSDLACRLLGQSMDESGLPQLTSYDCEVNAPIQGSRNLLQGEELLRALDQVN
Bile acid receptor (Homo sapiens), sequence (Q96RI1 whole entry, looked up, the tested form may be a part): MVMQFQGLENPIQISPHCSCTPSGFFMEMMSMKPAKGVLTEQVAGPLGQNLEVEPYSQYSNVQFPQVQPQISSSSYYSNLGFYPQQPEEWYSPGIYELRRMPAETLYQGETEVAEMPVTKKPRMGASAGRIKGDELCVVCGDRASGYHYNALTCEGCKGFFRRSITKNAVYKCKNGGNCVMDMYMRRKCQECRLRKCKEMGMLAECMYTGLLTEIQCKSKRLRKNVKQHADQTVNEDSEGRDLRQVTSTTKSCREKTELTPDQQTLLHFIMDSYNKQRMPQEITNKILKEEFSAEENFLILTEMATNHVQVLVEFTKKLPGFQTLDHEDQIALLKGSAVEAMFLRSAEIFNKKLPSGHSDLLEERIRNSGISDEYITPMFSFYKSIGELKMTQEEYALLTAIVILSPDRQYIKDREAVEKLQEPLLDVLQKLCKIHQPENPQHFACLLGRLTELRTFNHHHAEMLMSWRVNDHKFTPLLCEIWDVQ
Hepatocyte nuclear factor 6 (Homo sapiens), sequence (Q9UBC0 whole entry, looked up): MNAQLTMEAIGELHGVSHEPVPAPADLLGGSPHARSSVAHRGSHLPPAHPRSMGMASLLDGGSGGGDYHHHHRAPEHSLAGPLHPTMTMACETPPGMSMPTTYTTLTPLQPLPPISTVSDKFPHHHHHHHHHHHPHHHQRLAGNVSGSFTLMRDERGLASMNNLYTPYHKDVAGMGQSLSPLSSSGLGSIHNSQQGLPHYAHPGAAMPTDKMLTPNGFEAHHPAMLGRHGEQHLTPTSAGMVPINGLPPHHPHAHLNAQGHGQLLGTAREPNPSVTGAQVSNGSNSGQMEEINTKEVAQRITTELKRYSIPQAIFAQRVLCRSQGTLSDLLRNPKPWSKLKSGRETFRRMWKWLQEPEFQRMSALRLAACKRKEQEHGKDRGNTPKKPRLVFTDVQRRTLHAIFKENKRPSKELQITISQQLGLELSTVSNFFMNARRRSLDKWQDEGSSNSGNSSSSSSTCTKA

CCCCCCCC(=O)OCC
not listed: [20]
inactive: all other assays above

CC(=O)c1ccccc1O
not listed: [17] | [20]
inactive: all other assays above

O=C(Cl)c1c(Cl)c(Cl)c(C(=O)Cl)c(Cl)c1Cl
not listed: [18] | [20]
inactive: all other assays above

Nc1cccc(N)n1
not listed: [12]
inactive: all other assays above

Reference: PubChem BioAssay (EPA / NIEHS)
